Screens: PubChem BioAssay, several laboratories
Shown are actives, neighbours in structure and some others; about 32% of the full set was active somewhere.
CYP2C9 activ: CYP2C9 (human) activation | AID 1024 | recombinant CYP2C9, luciferin-H conversion, luminescence; hits give high values; factor 1 = untreated enzyme, 0 = blocked | actives 1.4% (n = 96,000) | activation factor at 5 µM;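 active = activation factor of 2 or more for CYP2C9 at a 5 µM dose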
CYP2C9 inh: inhibitors of human CYP2C9. P11712. CYP2C9 Supersomes, luciferin-H conversion, luminescence. inhibition, % at 5 µM. actives 20% (n = 96,000). AID 777;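 active = blocking of liver enzyme CYP2C9 beyond about 50% at 5 µM, limit read from the data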
CYP2C19 inh: inhibitors of human CYP2C19; P33261; CYP2C19 Supersomes, luciferin-H EGE luminescence, 30 min; AID 778; actives 21% (n = 96,000); inhibition, % at 5 µM;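 active = CYP2C19 inhibition above a set limit at 5 µM in the primary screen, cut at about 50% in these data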
Target sequence (P33261 whole entry, looked up): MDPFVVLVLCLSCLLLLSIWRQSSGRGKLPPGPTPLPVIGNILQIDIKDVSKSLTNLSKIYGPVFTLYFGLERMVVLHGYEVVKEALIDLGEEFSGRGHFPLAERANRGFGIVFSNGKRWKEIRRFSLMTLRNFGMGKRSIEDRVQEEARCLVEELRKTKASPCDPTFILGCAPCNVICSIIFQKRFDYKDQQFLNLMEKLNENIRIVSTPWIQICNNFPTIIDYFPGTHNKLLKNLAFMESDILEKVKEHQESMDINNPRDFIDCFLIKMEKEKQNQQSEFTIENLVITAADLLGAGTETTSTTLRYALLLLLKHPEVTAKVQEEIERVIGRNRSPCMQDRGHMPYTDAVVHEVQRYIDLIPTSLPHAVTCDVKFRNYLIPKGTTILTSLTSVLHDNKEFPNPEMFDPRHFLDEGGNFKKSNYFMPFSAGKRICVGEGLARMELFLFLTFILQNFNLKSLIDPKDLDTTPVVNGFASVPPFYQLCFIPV
PostGolgi ctrl: yeast control strain growth, post-Golgi counter-screen; actives 5% (n = 98,000); inhibition, % at 10 µM; efflux-deficient yeast background strain, growth absorbance A615, 16 h
PostGolgi yeast: growth inhibition of a yeast mutant, post-Golgi transport screen. post-Golgi transport phenotypic cell assay. inhibition, % at 10 µM. actives 0.9% (n = 98,000);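 also: yeast cells grown in 1536-well plates; yeast grown about 18 h at 30C before absorbance read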
CYP2C19 activ: increases human CYP2C19 enzyme activity | P33261 | recombinant CYP2C19, luciferin-H EGE luminescence; hits give high values; 0 = fully inhibited enzyme, 1 = untreated enzyme | 96,000 tested, under 10 active | activation factor at 5 µM;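 active = activation factor of at least 2 at 5 µM in the primary screen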
Large screens that a line does not name were inactive. Rule as the data show it, unless noted: active = inhibition above about 30%; inactive = the rest.

CCCCN(CC)C(=O)Cc1cn(C)c2ccccc12	CYP2C9 activ 3.4, CYP2C19 inh 95
N#CC1=C(SCc2ccccc2Cl)NC(=O)C(C(N)=O)C1 (centres undefined)	none
Cc1nn(Cc2ccccc2Cl)c(C)c1C(=O)NC1=NCCS1	CYP2C19 inh 66
COC(=O)C1C(=O)CC(C)(O)C(C(=O)OC)C1/C=C/c1ccccc1 (centres undefined)	none
O=c1[nH]c2c(s1)C(c1ccco1)C1C3CCC(C3)C1S2 (centres undefined)	CYP2C19 inh 83
Cc1nn(-c2ccccc2)c2c1C(c1cccs1)C(C#N)=C(N)O2 (centres undefined)	CYP2C9 inh 79
O=C1[C@H]2[C@@H](C(=O)N1c1cccc3ccccc13)C1(C(=O)c3ccccc3C1=O)N1CCC[C@@H]21	none
Cc1ccc2nc(-c3ccc(NC(=O)CN(c4ccccc4C)S(C)(=O)=O)cc3)sc2c1	CYP2C19 inh 92
CCOC(=O)N(C)c1ccc(C(O)(C(F)(F)F)C(F)(F)F)cc1	none
COc1ccc(CN2CCC(=O)NC2=O)cc1	none
O=C(O)Cc1ccc(C(=O)c2ccccc2F)s1	CYP2C19 inh 50.2
Cc1ccc(S(=O)(=O)NC2CCCC2)cc1C	none
Cc1cccc(N2CCN(C(=O)CCCSc3nc4ccccc4[nH]3)CC2)c1C	PostGolgi ctrl 39
CSc1ccc(-c2c(C#N)c(N)nc3c2CCCC3)cc1	none
Cc1cc(C)c2[nH]c(=O)c(CN(CC3CCCO3)C(=O)C3CCCO3)cc2c1 (centres undefined)	none
O=C(CS(=O)(=O)c1cn(Cc2ccc(Cl)cc2)c2ccccc12)N1CCCC1	CYP2C9 inh 70.2, CYP2C19 inh 76.5
COCCNC(=O)Cn1nc(C(F)(F)F)c(Br)c1C	CYP2C9 inh 52.2
COc1ccc(C2C(C(=O)c3sc(C)nc3C)=C(O)C(=O)N2CCN(C)C)cc1 (centres undefined)	none
CC(=O)Nc1nc(=S)ss1	none
O=C(O)Cn1nc(C(F)(F)F)c2c1CCC2	none
COc1ccc(CN2CCN(S(=O)(=O)c3ccc(C)cc3)CC2)cc1Br	none
Cn1c(SC2=CS(=O)(=O)c3ccccc32)nc2ccccc21	none
COc1ccc(OC)c(-c2cc(C(=O)Nc3c(C)nn(Cc4ccc(Cl)cc4)c3C)no2)c1	PostGolgi ctrl 33.5
COc1ccccc1CNC(=O)CCS(=O)(=O)c1cccc2nonc12	CYP2C9 inh 59.0, CYP2C19 inh 91.0
COc1cc(/C=C/C(=O)NNc2c(F)c(F)cc(F)c2F)ccc1OC(F)F	CYP2C19 inh 72.8
Cc1ccc(SCCNC(=S)Nc2cc(C)cc(C)c2)cc1	CYP2C19 inh 51
CCc1ccccc1Nc1nc(N)nc(CSCC(=O)c2cc(C)n(C)c2C)n1	CYP2C9 inh 66, CYP2C19 inh 85
CC1CCCC(C)N1NC(=O)c1ccc(Cl)c(S(N)(=O)=O)c1 (centres undefined)	none
NC(=O)CSc1nnc(Cc2ccc3c(c2)OCO3)n1C1CCCCC1	none
COc1cc(C(=O)O)cc(Br)c1OC1CCCC1	none
Brc1c(OCCOCCn2cncn2)ccc2ccccc12	CYP2C9 inh 95, CYP2C19 inh 99
Cc1noc(C)c1S(=O)(=O)N1CCC(C(=O)N2CCC(N3CCCCC3)CC2)CC1	none
CCCCCOc1ccc(Cl)cc1CN1CCOCC1	CYP2C9 inh 54, CYP2C19 inh 90, PostGolgi yeast 58
Cc1ccc(-c2nnn(CC(=O)N(Cc3ccccc3)C(C(=O)NC(C)(C)C)c3ccncc3)n2)o1 (centres undefined)	CYP2C19 inh 50.2
Cc1cc(C)c(COCc2cc(/C=N/O)c(C)cc2C)cc1/C=N/O	none
COc1ccc2cc(C(=O)NCc3ccco3)c(=O)oc2c1	none
O=C(CC1C(=O)N(c2ccccc2)C(=O)N1C1CCCCC1)Nc1ccccc1 (centres undefined)	CYP2C19 inh 52.4
COc1ccc(OC)c(C(=O)COC(=O)CNC(=O)C2CCCCC2)c1	none
COC(=O)CSc1nnc(-c2ccoc2C)n1-c1ccc(C)cc1	none
